Several values for one entry are separate records, joined by “and”; a condition that tells them apart may be missing. Equal values may be shown once. Inconclusive results are not listed. Entries that show only a call come without a potency. Unmarked numbers belong to inactive results. Activity calls are given as the source filed them. Unless noted, calls come from the whole dose curve.

System in the first experiment: not listed separately
In words: qHTS assay to identify small molecule agonists or antagonists of the thyroid stimulating hormone receptor (TSHR) signaling pathway - wild type cell line counter screen (AID 1259384). Particulars: HEK293 wild type, cAMP HTRF counter-screen; series mostly up to 92.4 µM. In a few lines:
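Counter screen in untransfected Hek293: compounds (15-point titration, triplicate) plus phosphodiesterase inhibitor Ro20-1724 added after 18 h plating; 30 min RT. Intracellular cAMP via competitive d2/cryptate immunoassay, 1 h incubation.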
Turning to `CCCCCCCCCCCCCCn1cc[n+](C)c1`, the Potency result was “inactive”.
On the same count and under the same terms, under `O=c1c2ccccc2c(=O)c2c1cc(Cl)c1[nH]c3c([nH]c12)c(Cl)cc1c(=O)c2ccccc2c(=O)c13` stands “inactive”; under `CC(Cc1ccc(OCC(=O)O)cc1)NCC(O)c1csc(C(F)(F)F)n1` (configuration not stated), “inactive”.
The same measure, in the same setting: under `CCC(C)Br` (configuration not stated) stands “inactive”.
The same measure, in the same setting: under `O=[N+]([O-])c1ccccc1-c1ccccc1` stands “inactive”.
Consider `CCN(CC)C(=S)S`, for which the Potency entry is “inactive”.
Same read-out and setting: under `Cc1c([N+](=O)[O-])c(C)c([N+](=O)[O-])c(C(C)(C)C)c1[N+](=O)[O-]` stands “inactive”.
Same read-out and setting: under `CCCCON=O` stands “inactive”; under `C[C@@H]1CC2=CC(=O)CC[C@@H]2[C@H]2CC[C@@]3(C)[C@@H](CC[C@]3(C)O)[C@@H]21`, “inactive”.
Turning to `CCNS(=O)(=O)C(F)(F)C(F)(F)C(F)(F)C(F)(F)C(F)(F)C(F)(F)C(F)(F)C(F)(F)F`, the Potency entry was “inactive”.
Still for that read-out and setting: under `OCC(Br)CBr` (configuration not stated) stands “inactive”; under `CC1=C2C[C@H]3[C@@H](CC=C4C[C@@H](O)CC[C@@]43C)[C@@H]2CC[C@]12O[C@@H]1C[C@H](C)CN[C@H]1[C@H]2C`, “inactive”; under `Oc1cc(Cl)c(Cl)c(Cl)c1Cl`, “inactive”.
In the case of `CCCCC(CC)COC(=O)c1ccccc1C(=O)OCC(CC)CCCC` (configuration not stated), the Potency result was “inactive”.
The same measure, in the same setting: under `CN1C(=O)[C@@H](NC(=O)c2cc3ccccc3[nH]2)N=C(c2ccccc2)c2ccccc21` stands “inactive”; under `CSC(=O)c1c(C(F)F)nc(C(F)(F)F)c(C(=O)SC)c1CC(C)C`, “inactive”.
On the same count and under the same terms, the result for `C[C@H]1[C@H](c2ccc(Cl)cc2)SC(=O)N1C(=O)NC1CCCCC1` reads “inactive”; that for `CNC(C)(C)Cc1ccccc1`, “inactive”; that for `CCN(CC)CCN1C(=O)CN=C(c2ccccc2F)c2cc(Cl)ccc21`, “inactive”.
On the same count and under the same terms, the result for `CC(=O)C(Cl)C(=O)N(C)C` (configuration not stated) reads “inactive”.
For the compound `CCC(C)Nc1c([N+](=O)[O-])cc(C(C)(C)C)cc1[N+](=O)[O-]` (configuration not stated), the Potency result is “inactive”.
Still for that read-out and setting: the result for `CCC1COC(Cn2cncn2)(c2ccc(Cl)cc2Cl)O1` (configuration not stated) reads “inactive”; that for `O=[N+]([O-])c1ccc(CCl)cc1`, “inactive”; that for `CC(C)N(C(=O)SC/C(Cl)=C/Cl)C(C)C`, “inactive”.
Still for that read-out and setting: under `c1ccc(Nc2ccc(Nc3ccccc3)cc2)cc1` stands “inactive”; under `COc1ccc(Cc2nccc3cc(OC)c(OC)cc23)cc1OC`, “inactive”.
Same read-out and setting: the result for `CCCCCCC[CH2][Sn]([Cl])([Cl])[CH2]CCCCCCC` reads “inactive”; that for `CC(C)N(C(=O)CCl)c1ccccc1`, “inactive”.
Turning to `N#Cc1ccc(N(CC(N)=O)CC(F)(F)F)cc1C(F)(F)F`, the Potency entry is “inactive”.
On to `Oc1cccc(Cl)c1Cl`, for which the Potency result was “inactive”.
As to `ClC1=C(Cl)[C@]2(Cl)[C@@H]3[C@H]4C[C@H]([C@@H]5O[C@H]45)[C@@H]3[C@@]1(Cl)C2(Cl)Cl`, the Potency entry is “inactive”.

For another experiment, the target named is Thyrotropin receptor (Homo sapiens) (UniProt P16473). In words: qHTS assay to identify small molecule antagonists of the thyroid stimulating hormone receptor (TSHR) signaling pathway (AID 1259385). Note: nearly all actives have a fitted effect of over 20% in size. Particulars: TSHR-HEK293 cAMP HTRF, TSH-stimulated antagonist mode; series mostly up to 92.4 µM. In a few lines: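 Antagonist mode: compound-treated TSHR-expressing HEK293 cells were stimulated with 1.5 ng/mL TSH (final) in presence of Ro20-1724 for 30 min at RT. HTRF cAMP detection after 1 h; each compound tested at 15 concentrations, triplicate.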
Chain of Thyrotropin receptor (Homo sapiens) (P16473 whole entry, looked up): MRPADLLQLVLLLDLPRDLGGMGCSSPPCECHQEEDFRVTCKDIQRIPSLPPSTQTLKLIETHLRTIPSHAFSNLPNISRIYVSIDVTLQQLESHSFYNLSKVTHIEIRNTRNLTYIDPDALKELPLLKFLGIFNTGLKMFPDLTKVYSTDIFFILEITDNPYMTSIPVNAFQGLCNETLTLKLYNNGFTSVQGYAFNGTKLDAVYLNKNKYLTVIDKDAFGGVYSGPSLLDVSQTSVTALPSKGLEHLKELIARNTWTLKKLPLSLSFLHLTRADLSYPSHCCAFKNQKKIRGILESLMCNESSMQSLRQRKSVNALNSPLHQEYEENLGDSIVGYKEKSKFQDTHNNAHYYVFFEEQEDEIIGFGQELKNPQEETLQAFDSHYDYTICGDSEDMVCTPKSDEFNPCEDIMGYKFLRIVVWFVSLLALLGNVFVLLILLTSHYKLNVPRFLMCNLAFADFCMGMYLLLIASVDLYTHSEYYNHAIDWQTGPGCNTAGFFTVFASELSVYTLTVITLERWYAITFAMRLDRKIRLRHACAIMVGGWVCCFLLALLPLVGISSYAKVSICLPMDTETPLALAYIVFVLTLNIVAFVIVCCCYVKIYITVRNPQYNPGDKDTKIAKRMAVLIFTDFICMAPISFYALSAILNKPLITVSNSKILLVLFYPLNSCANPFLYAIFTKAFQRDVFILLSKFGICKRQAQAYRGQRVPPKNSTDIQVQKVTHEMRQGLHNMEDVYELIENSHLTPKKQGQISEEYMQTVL
As to `O=c1c2ccccc2c(=O)c2c1cc(Cl)c1[nH]c3c([nH]c12)c(Cl)cc1c(=O)c2ccccc2c(=O)c13`, the Potency entry was “inactive”.
On the same count and under the same terms, the result for `CC(Cc1ccc(OCC(=O)O)cc1)NCC(O)c1csc(C(F)(F)F)n1` (configuration not stated) reads “inactive”; that for `CCC(C)Br` (configuration not stated), “inactive”; that for `CCN(CC)C(=S)S`, “inactive”.
Still for that read-out and setting: under `Cc1c([N+](=O)[O-])c(C)c([N+](=O)[O-])c(C(C)(C)C)c1[N+](=O)[O-]` stands “inactive”; under `CCCCON=O`, “inactive”; under `CCNS(=O)(=O)C(F)(F)C(F)(F)C(F)(F)C(F)(F)C(F)(F)C(F)(F)C(F)(F)C(F)(F)F`, “inactive”.
For the compound `OCC(Br)CBr` (configuration not stated), the Potency result was “inactive”.
On to `CC1=C2C[C@H]3[C@@H](CC=C4C[C@@H](O)CC[C@@]43C)[C@@H]2CC[C@]12O[C@@H]1C[C@H](C)CN[C@H]1[C@H]2C`, for which the Potency result is “inactive”.
For the compound `Oc1cc(Cl)c(Cl)c(Cl)c1Cl`, the Potency entry was “inactive”.
With `CCCCC(CC)COC(=O)c1ccccc1C(=O)OCC(CC)CCCC` (configuration not stated), the Potency entry was “inactive”.
Same read-out and setting: under `CN1C(=O)[C@@H](NC(=O)c2cc3ccccc3[nH]2)N=C(c2ccccc2)c2ccccc21` stands “inactive”; under `CSC(=O)c1c(C(F)F)nc(C(F)(F)F)c(C(=O)SC)c1CC(C)C`, “inactive”; under `CNC(C)(C)Cc1ccccc1`, “inactive”.
Still for that read-out and setting: the result for `CCN(CC)CCN1C(=O)CN=C(c2ccccc2F)c2cc(Cl)ccc21` reads “inactive”; that for `CC(=O)C(Cl)C(=O)N(C)C` (configuration not stated), “inactive”.
Regarding `CCC1COC(Cn2cncn2)(c2ccc(Cl)cc2Cl)O1` (configuration not stated), the Potency result was “inactive”.
The same measure, in the same setting: the result for `O=[N+]([O-])c1ccc(CCl)cc1` reads “inactive”; that for `CC(C)N(C(=O)SC/C(Cl)=C/Cl)C(C)C`, “inactive”.
Consider `c1ccc(Nc2ccc(Nc3ccccc3)cc2)cc1`, for which the Potency result is “inactive”.
Still for that read-out and setting: under `COc1ccc(Cc2nccc3cc(OC)c(OC)cc23)cc1OC` stands “inactive”.
On the same count and under the same terms, under `CCCCCCC[CH2][Sn]([Cl])([Cl])[CH2]CCCCCCC` stands “inactive”; under `CC(C)N(C(=O)CCl)c1ccccc1`, “inactive”.
The same measure, in the same setting: the result for `N#Cc1ccc(N(CC(N)=O)CC(F)(F)F)cc1C(F)(F)F` reads “inactive”.
For the compound `Oc1cccc(Cl)c1Cl`, the Potency result is “inactive”.
Same read-out and setting: under `ClC1=C(Cl)[C@]2(Cl)[C@@H]3[C@H]4C[C@H]([C@@H]5O[C@H]45)[C@@H]3[C@@]1(Cl)C2(Cl)Cl` stands “inactive”.

System in another experiment: not listed separately
In words: qHTS assay to identify small molecule agonists of the estrogen receptor alpha (ER-alpha) signaling pathway in the presence of an antagonist - cell viability counter screen (AID 1259386; active = well fitted cell-killing curve with a large enough effect in the repeat runs;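 note: cells exposed to compounds for 22 h at 37 °C before the viability read; nearly all actives have a fitted effect of over 30% in size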; note: potency is the fitted concentration of half-maximal effect). To be noted: VM7Luc4E2 viability, CellTiter-Fluor fluorescence, 22 h; series mostly up to 92.4 µM. In a few lines: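 Cytotoxicity was measured in parallel with the ERE-luciferase agonist screen, in the same wells. The cells were VM7Luc4E2, which endogenously express ER-alpha, and treatment was with compounds plus 10.0nM ICI-182,780 for 22hr.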
For orientation: Quantitative high-throughput screening tests each substance at several concentrations.
With `CCCCCCCCCCCCCCn1cc[n+](C)c1`, the Potency is 15.4 µM (active) and 24.1 µM (active).
The same measure, in the same setting: the result for `O=c1c2ccccc2c(=O)c2c1cc(Cl)c1[nH]c3c([nH]c12)c(Cl)cc1c(=O)c2ccccc2c(=O)c13` reads “inactive”.
The same measure, in the same setting: the result for `CCC(C)Br` (configuration not stated) reads “inactive”.
On the same count and under the same terms, the result for `O=[N+]([O-])c1ccccc1-c1ccccc1` reads “inactive”; that for `CCN(CC)C(=S)S`, “inactive”; that for `Cc1c([N+](=O)[O-])c(C)c([N+](=O)[O-])c(C(C)(C)C)c1[N+](=O)[O-]`, “inactive”.
Consider `CCCCON=O`, for which the Potency entry is “inactive”.
Same read-out and setting: the result for `C[C@@H]1CC2=CC(=O)CC[C@@H]2[C@H]2CC[C@@]3(C)[C@@H](CC[C@]3(C)O)[C@@H]21` reads “inactive”.
On the same count and under the same terms, the result for `CCNS(=O)(=O)C(F)(F)C(F)(F)C(F)(F)C(F)(F)C(F)(F)C(F)(F)C(F)(F)C(F)(F)F` reads “inactive”; that for `OCC(Br)CBr` (configuration not stated), “inactive”; that for `[O]=[Cr][O][Cr]=[O]`, “inactive”.
The same measure, in the same setting: under `CC(=O)[O-].CC(=O)[O-].O.O.[Zn+2]` stands “inactive”; under `CCCCC(CC)COC(=O)c1ccccc1C(=O)OCC(CC)CCCC` (configuration not stated), “inactive”; under `CN1C(=O)[C@@H](NC(=O)c2cc3ccccc3[nH]2)N=C(c2ccccc2)c2ccccc21`, “inactive”.
Take `[Cl-].[Cl-].[Cl-].[Yb+3]`: the Potency result was “inactive”.
Same read-out and setting: under `CSC(=O)c1c(C(F)F)nc(C(F)(F)F)c(C(=O)SC)c1CC(C)C` stands “inactive”.
Same read-out and setting: under `CN(C)c1ccc(N)cc1` stands 53.2 µM (active); under `CCN(CC)CCN1C(=O)CN=C(c2ccccc2F)c2cc(Cl)ccc21`, “inactive”.
`CC(=O)C(Cl)C(=O)N(C)C` (configuration not stated): the Potency entry is “inactive”.
Same read-out and setting: under `CCC(C)Nc1c([N+](=O)[O-])cc(C(C)(C)C)cc1[N+](=O)[O-]` (configuration not stated) stands “inactive”.
For the compound `CCn1cc[n+](C)c1` (tested in a mixture with another compound), the Potency entry is “inactive”.
The same measure, in the same setting: the result for `CCC1COC(Cn2cncn2)(c2ccc(Cl)cc2Cl)O1` (configuration not stated) reads “inactive”; that for `O=[N+]([O-])c1ccc(CCl)cc1`, “inactive”.
For the compound `CC(C)N(C(=O)SC/C(Cl)=C/Cl)C(C)C`, the Potency entry was “inactive”.
In the case of `O.O.O.O=C([O-])[C@H]([O-])[C@@H]([O-])C(=O)[O-].O=C([O-])[C@H]([O-])[C@@H]([O-])C(=O)[O-].[K+].[K+].[Sb+3].[Sb+3]`, the Potency is 54.8 µM (active).
On the same count and under the same terms, under `COc1ccc(Cc2nccc3cc(OC)c(OC)cc23)cc1OC` stands 13.3 µM (active).
On the same count and under the same terms, under `CCCCCCC[CH2][Sn]([Cl])([Cl])[CH2]CCCCCCC` stands “inactive”.
Take `N#Cc1ccc(N(CC(N)=O)CC(F)(F)F)cc1C(F)(F)F`: the Potency entry is “inactive”.
The same measure, in the same setting: under `Oc1cccc(Cl)c1Cl` stands “inactive”.
In the case of `CC(=O)[O-].CC(=O)[O-].CC(=O)[O-].[Sb+3]`, the activity change, negative = cytotoxicity was -1.24% [at 3.27 µM].

The values above are taken from PubChem BioAssay (Tox21).
